Screening results as filed in PubChem.
The list is not random: actives were taken first. Their share in the collection is about 3.2%.
S16 viability = toxic to S16 Pmp22-F2sN Schwann cells | S16 Pmp22-F2sN Schwann cells viability, CellTiter-Glo, 24 h | Potency, µM (series often up to 57.5 µM), for the others: at the highest dose activity change, negative = cytotoxicity, actives largely listed as cytotoxic | actives 0.48% (n = 43,000); also: potency is read from the fitted curve at half-maximal effect; % is scaled to controls: 0 for no effect and ±100 for the full control effect; nearly all actives have a fitted effect of over 65% in size
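Viability was measured by CellTiter-Glo luminescence (15 min, room temperature). This followed 24 h at 37 °C of compound exposure (23 nL pin transfer) in S16 Pmp22-F2sN Schwann cells, 500-1,000 per well.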
p53null 32C tox = kills p53 null cells at the permissive temperature | Potency, µM (series often up to 46.1 µM), for the others: at the highest dose activity change, negative = cytotoxicity, hits mostly cytotoxic | AID 903 | H1299-neo p53 null cells, ATP luminescence, 24 h, 32C | actives 0.62% (n = 55,000);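 also: potency is read from the fitted curve at half-maximal effect; 0% = DMSO only and -100% = full killing by 100 µM tamoxifen; nearly all actives have a fitted effect of over 55% in size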
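H1299-neo (p53 null) cells, 600/well, treated 24 h at 32C with compound up to 46 uM; ATPlite luminescence viability, normalized to DMSO and 100 uM tamoxifen; AC50 by Hill fit.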
PMP22 txn prim = modulators of PMP22 gene transcription in S16 Schwann cells. S16 Pmp22-F2sN Schwann cells (luciferase reporters placed in the Pmp22 gene), FLuc/NLuc coincidence luminescence, 24 h. Potency, µM (highest dose often 57.5 µM), for the others: at the highest dose activity change, negative = inhibition, usual class: inhibitors. actives 2% (n = 43,000). AID 1508649; active = clear falling dose curves in both reporters; inconclusive = both reporters move, but less clearly or upward; inactive = either reporter flat; the % is the NLuc reporter signal; also: potency is read from the fitted curve at half-maximal effect; % is scaled to controls: 0 for no effect and ±100 for the full control effect
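Schwann cells carrying the coincidence reporter were exposed to library compounds for 24 h at 37C, then lysed and read for FLuc and, after quenching, NLuc luminescence on a CCD imager.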
p53null 39C tox = selectivity test: cytotoxicity in p53 null cells, nonpermissive temperature. H1299 p53-null (neo) cells, 39C, ATPlite viability, 24 h. Potency, µM (top dose mostly 46.1 µM), for the others: at the highest dose activity, negative = cell killing, hits mostly cytotoxic. actives 0.97% (n = 55,000);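 also: potency is read from the fitted curve at half-maximal effect; 0% = DMSO only and -100% = full killing by 100 µM tamoxifen; nearly all actives have a fitted effect of over 50% in size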
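Following overnight plating at 37C (600 cells/well), H1299-neo or H1299-p53A138V cells are dosed up to 46 uM. Incubation lasts 24 hr at 39C before ATP detection.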
mTORC1 inh = mTORC1 pathway inhibition measured by phospho-rpS6; Tsc2-/- p53-/- MEF, phospho-rpS6 immunofluorescence/PI, 24 h; Potency, µM (top dose mostly 38.3 µM), without a hit: top-dose activity change, negative = inhibition, usual class: inhibitors; actives 0.78% (n = 44,000);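 also: potency is read from the fitted curve at half-maximal effect; plate controls were DMSO for no effect and rapamycin for full effect; nearly all actives have a fitted effect of over 50% in size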
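Compounds act on Tsc2-/-, p53-/- fibroblasts carrying an empty vector for 24 h before fixation and dual staining for phospho-S6 and DNA (propidium iodide). Values are percentages of cells above a rapamycin-defined pS6/PI threshold.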
NLuc saturating = inhibits NanoLuc at saturating substrate, PMP22 counter-screen. shares compounds with PMP22 txn prim. Secreted NLuc enzyme (filtered S16 cell medium), Nano-Glo luminescence. Potency, µM (titrated, usually from 57.5 µM), without a hit: at the highest dose activity change, negative = inhibition, actives largely listed as inhibitors. actives 4% (n = 690). AID 1508638; also: potency is read from the fitted curve at half-maximal effect; % is scaled to controls: 0 for no effect and ±100 for the full control effect
NLuc Km counter = inhibits NanoLuc under Km conditions, PMP22 counter-screen | actives 5% (n = 690) | Potency, µM (series often up to 57.5 µM), without a hit: at the top dose activity change, negative = inhibition, actives largely listed as inhibitors | shares compounds with PMP22 txn prim | secreted NLuc enzyme, coelenterazine luminescence, Km conditions | AID 1508639; also: potency is read from the fitted curve at half-maximal effect; % is scaled to controls: 0 for no effect and ±100 for the full control effect
FLuc counter = inhibits firefly luciferase, PMP22 counter-screen; shares compounds with PMP22 txn prim; purified P. pyralis FLuc, luminescence, 10 min; Potency, µM (top dose mostly 57.5 µM), without a hit: at the highest dose activity, negative = inhibition, hits mostly inhibitors; 690 tested, under 10 active; AID 1508640; also: % of control where 0% means no effect
Target sequence (P08659 whole entry, looked up): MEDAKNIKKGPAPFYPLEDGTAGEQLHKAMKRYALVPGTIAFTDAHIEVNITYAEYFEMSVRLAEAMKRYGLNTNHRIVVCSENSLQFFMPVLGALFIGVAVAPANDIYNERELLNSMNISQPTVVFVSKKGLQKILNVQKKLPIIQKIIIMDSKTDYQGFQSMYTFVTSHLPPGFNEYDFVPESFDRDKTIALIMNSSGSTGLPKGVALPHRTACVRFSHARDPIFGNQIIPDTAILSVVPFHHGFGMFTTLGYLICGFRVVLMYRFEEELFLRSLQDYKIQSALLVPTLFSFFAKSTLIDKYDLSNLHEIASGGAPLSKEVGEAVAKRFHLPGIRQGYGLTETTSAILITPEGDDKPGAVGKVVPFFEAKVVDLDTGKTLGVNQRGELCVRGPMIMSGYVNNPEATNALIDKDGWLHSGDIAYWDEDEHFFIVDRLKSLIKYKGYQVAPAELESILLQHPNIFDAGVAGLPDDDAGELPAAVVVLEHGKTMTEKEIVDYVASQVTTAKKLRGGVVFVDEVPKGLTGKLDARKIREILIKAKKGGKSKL
S16 F2sN tox cnf = S16 Schwann cell cytotoxicity, confirmatory. shares compounds with PMP22 txn prim. S16 Schwann cells viability, CellTiter-Glo ATP luminescence, 24 h. Potency, µM (doses to about 57.5 µM), inactives show at the highest dose activity change, negative = viability loss, actives largely listed as cytotoxic. actives 7% (n = 690). AID 1508641; also: potency is read from the fitted curve at half-maximal effect; % is scaled to controls: 0 for no effect and ±100 for the full control effect
PMP22 txn cnf = PMP22 transcription modulation, confirmatory; Potency, µM (series often up to 57.5 µM), for inactives: top-dose activity change, negative = inhibition, actives largely listed as inhibitors; S16 Schwann cells Pmp22-F2sN, dual luciferase, 24 h; actives 22% (n = 690); AID 1508646; shares compounds with PMP22 txn prim; active = clear falling dose curves in both reporters; inconclusive = both reporters move, but less clearly or upward; inactive = either reporter flat; the % is the FLuc reporter signal; also: potency is read from the fitted curve at half-maximal effect
Numbers without * were called inactive; ? = inconclusive; . = no result shown. Unless noted, calls follow the shape of the dose curve; as a rule, active = well fitted curve in the direction sought with a large enough effect; inconclusive = small, poorly fitted or top-dose-only effect, or another doubt; inactive = no such curve, though single readings can be large; an effect the other way counts as inactive or inconclusive.

SMILES	S16 viability	p53null 32C tox	PMP22 txn prim	p53null 39C tox	mTORC1 inh	NLuc saturating	NLuc Km counter	FLuc counter	S16 F2sN tox cnf	PMP22 txn cnf
O=C(NC1CCCCC1)c1cc2c(Cl)nc3ccccc3c2s1	11%	2%	-16%	5%	-8%	.	.	.	.	.
CCOC(=O)N1CCN(Cc2nc3cc(NC(=O)CC)ccc3n2C(C)C)CC1	-17%	6%	5.3µM*	-11%	?	-5%	-3%	1%	7%	?
CC(=O)Nc1ccc(-c2nnc3n(CC(C)C)c(=O)c4ccccc4n23)cc1	-16%	6%	?	-6%	-18%	?	0%	8%	-27%	-2%
Cc1ccccc1Cn1nnc2c(=O)[nH]c(C3CCN(C(=O)c4ccc(F)cc4)CC3)nc21	-14%	10%	10µM*	18%	1%	?	-11%	6%	-11%	-45%
CC(C)CCNC(=O)CSc1c2c(nc3ccc(Cl)cc13)CCCC2	?	16%	14µM*	64%	?	?	-13%	4%	-2%	?
CC1CCN(C(=O)CCS(=O)(=O)c2cc3c(cc2Cl)NC(=O)CO3)CC1	13%	2%	-55%	8%	-5%	-12%	3%	-17%	-6%	-27%
O=C(NCCSc1c(-c2ccc(Br)cc2)[nH]c2ccccc12)c1ccc(S(=O)(=O)N2CCOCC2)cc1	-19%	11%	8µM*	-7%	-16%	-10%	5%	9%	1%	?
CCOc1ccc(Br)cc1C1C(C(=O)OC)=C(C)NC2=C1C(=O)c1ccccc12 (stereo unspecified)	?	4%	-1%	17%	2%	.	.	.	.	.
O=C(Nc1ccc(Cl)cc1Cl)c1cc(S(=O)(=O)N2CCc3ccccc32)ccc1F	-4%	-5%	0%	9%	?	.	.	.	.	.
CCN(CC)S(=O)(=O)c1ccc2c(c1)N(CC(=O)NCCCN1CCN(c3cc(Cl)ccc3C)CC1)C(=O)CO2	?	?	20µM*	?	?	-3%	-1%	-1%	?	?
O=C(NCC1(c2ccccc2)CCCC1)C(=O)Nc1cccc(C(F)(F)F)c1	-11%	5%	-27%	2%	-5%	.	.	.	.	.
CCc1ccc(NC(=O)CN2C(=O)CCSc3ccccc32)cc1	6%	-7%	22%	-21%	-6%	.	.	.	.	.
Cc1cc(C)cc(NC(=O)c2ccc3oc(=O)c(S(=O)(=O)c4ccc(F)cc4)cc3c2)c1	-15%	-6%	11µM*	15%	-9%	3%	6%	2%	-3%	-20%
COc1nnc(-c2ccc(N3CCCCC3)c(NC(=O)c3ccccc3)c2)c2ccccc12	?	15%	14µM*	-9%	-2%	?	?	5%	0%	?
O=C(Cn1cnc2onc(-c3ccc(Cl)cc3)c2c1=O)Nc1ccc(F)cc1	-17%	9%	?	-3%	-5%	.	.	.	.	.
COc1ccc(OC)c(Nc2c3c(nc4ccccc24)CCC3)c1	?	-22%	8.4µM*	?	5.2µM*	-13%	-5%	0%	-4%	1.5µM*
O=C(CC1C(=O)N(c2ccccc2)C(=O)N1CCc1cccs1)Nc1ccc(Cl)cc1 (stereo unspecified)	?	1%	-15%	17%	2%	.	.	.	.	.
O=C(Nc1cc(F)ccc1F)c1ccc(CN2CC(=O)N3CCCCC3C2=O)cc1 (stereo unspecified)	9%	-7%	?	-11%	8%	.	.	.	.	.
Cn1cc(C(=O)N/N=C/c2cccs2)c2ccccc21	.	-11%	.	-19%	.	.	.	.	.	.
Cc1nn(-c2ccc(N3CCCC3)nn2)c(C)c1CCC(=O)N1CCN(c2ccccc2F)CC1	.	-10%	.	9%	-4%	.	.	.	.	.
COc1ccccc1NC(=O)Cn1nnc(C(=O)NCc2cccs2)c1N	-9%	27%	1.2µM*	12%	-12%	-4%	-1%	-1%	6%	?
CCc1ccccc1NC(=O)c1cc2c(Cl)nc3ccccc3c2s1	16%	-2%	10µM*	13%	-1%	-17%	?	-1%	3%	5%
Cc1ccc(C)c(N2CCN(C(=O)C3CCN(Cc4nc(-c5cccc(Cl)c5)oc4C)CC3)CC2)c1	?	-2%	?	-7%	-1%	.	.	.	.	.
Cc1ccc(-c2nc3c(c(SCC(=O)N(C)c4ccccc4)n2)Cc2c(CO)cnc(C)c2O3)cc1	?	2%	?	-11%	0%	.	.	.	.	.
O=C(CCc1nnc2n(Cc3ccccc3Cl)c(=O)c3ccccc3n12)Nc1ccccc1	7%	-1%	13µM*	6%	0%	-7%	1%	-5%	-48%	?
Cc1ccc2nc3c(c(Nc4ccc(C)c(C)c4)c2c1)CCC3	?	24%	19µM*	-3%	-10%	-13%	-15%	-6%	6%	?
O=c1c2c3c(sc2n(Cc2ccccc2F)c(=O)n1-c1ccc(Cl)cc1)CCCC3	-1%	1%	10µM*	-1%	-25%	-7%	-2%	2%	1%	?
Cc1ccc(CN(Cc2cccn2-c2nnc(N3CCCC3=O)s2)C(=O)Nc2ccccc2C(F)(F)F)cc1	?	5%	19µM*	17%	0%	?	?	0%	-2%	-22%
COc1cc(NC(=O)CC2C(=O)OCCN2Cc2ccccc2)cc(OC)c1 (stereo unspecified)	0%	.	-25%	.	-15%	.	.	.	.	.
